For three compounds, AC50 and outcome results are on record in PubChem BioAssay (EPA / NIEHS).

Molecules are shown by their SMILES. Calls of active or inactive are those of the source. How the source made its calls: active means hit-call score of the fitted dose curve at least 0.9, where 1 is the maximum; inactive means score below 0.9.

Read-out in test [1]: Transforming growth factor beta 1 (TGFb1), TGFB1 (gene 7040)
The experiment in a line: BSK_KF3CT_TGFb1: BioMAP Diversity Plus: KF3CT Assay for Transforming growth factor beta 1 (TGFb1) Biomarker Activity (AID 2283072). The note with it: primary human keratinocytes with fibroblasts; actives raise or lower the signal. In a few lines:
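ELISA quantifies TGF-b1 at 24 h post-dose in a primary human skin co-culture of keratinocytes and fibroblasts, with gain or loss judged against DMSO. Parallel SRB total-protein staining flags overt cytotoxicity.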

Read-out in test [2]: C-C motif chemokine 2 (Homo sapiens) (UniProt P13500)
The experiment in a line: BSK_KF3CT_MCP1: BioMAP Diversity Plus: KF3CT Assay for Monocyte Chemoattractant Protein 1 (MCP1/CCL2) Biomarker Activity (AID 2283073). As to conditions: primary human keratinocytes with fibroblasts; actives raise or lower the signal. In a few lines:
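Keratinocytes and foreskin fibroblasts were co-cultured, dosed with chemical, and sampled 24 h later. MCP-1 was quantified by ELISA, and the endpoint was analyzed with bidirectional fitting using DMSO as negative control.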

Read-out in test [3]: Matrix Metallopeptidase 9 (MMP9), MMP9 (gene 4318)
The experiment in a line: BSK_KF3CT_MMP9: BioMAP Diversity Plus: KF3CT Assay for Matrix Metallopeptidase 9 (MMP9) Biomarker Activity (AID 2283074).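 On AC50: MMP9 protein level quantified by ELISA in the co-culture.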 The note with it: primary human keratinocytes with fibroblasts; actives raise or lower the signal. The essentials: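 MMP-9 quantified by ELISA after 24 h chemical treatment of primary human skin keratinocyte/fibroblast co-cultures; gain or loss fitted against DMSO, with parallel SRB staining (0.1% SRB, 560 nm) for overt cytotoxicity.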

Read-out in test [4]: urokinase plasminogen activator (uPA), PLAU (gene 5328)
The experiment in a line: BSK_KF3CT_uPA: BioMAP Diversity Plus: KF3CT Assay for urokinase plasminogen activator (uPA) Biomarker Activity (AID 2283075). As to conditions: primary human keratinocytes with fibroblasts; actives raise or lower the signal. In a few lines:
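ELISA read-out of uPA 24 h after dosing human skin keratinocytes co-cultured with foreskin fibroblasts. Signal change fitted both ways relative to DMSO; sulforhodamine B on parallel cultures marks overt cytotoxicity.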

Read-out in test [5]: CD40, CD40 (gene 958)
The experiment in a line: BSK_LPS_CD40: BioMAP Diversity Plus: LPS Assay for CD40 Biomarker Activity (AID 2283076). The note with it: primary human HUVEC with PBMC; actives raise or lower the signal. In a few lines:
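CD40 signal, measured by ELISA, is fitted in both directions relative to DMSO vehicle. The system is an LPS-driven human vascular primary co-culture of endothelial cells and PBMC, sampled 24 h after compound addition.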

Read-out in test [6]: Interleukin-8 (IL8), CXCL8 (gene 3576)
The experiment in a line: BSK_LPS_IL8: BioMAP Diversity Plus: LPS Assay for Interleukin-8 (IL8) Biomarker Activity (AID 2283078). As to conditions: primary human HUVEC with PBMC; actives raise or lower the signal. The essentials:
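Endothelial cells and PBMC from human donors are co-cultured, treated with chemicals and LPS, then assayed for IL-8 by ELISA after 24 h. Parallel SRB staining (0.1% SRB after 10% TCA fixation, 560 nm) flags cytotoxicity.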

Test [7] in a line: BSK_LPS_SRB: Viability Assessment in the BioMAP Diversity Plus: LPS Assay (AID 2283079).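 Further: total protein by sulforhodamine B absorbance as a cytotoxicity measure; measured one day after compound addition; fitted in both directions against DMSO so loss or gain of signal counts.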 As to conditions: primary human HUVEC with PBMC. The essentials: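 Overt cytotoxicity was gauged by sulforhodamine B total-protein staining in a primary human vascular endothelial and mononuclear cell co-culture 24 h post-dosing. Activity was fitted in both directions relative to DMSO.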
Read-out in test [8]: Interleukin-1 alpha (IL1a), IL1A (gene 3552)
The experiment in a line: BSK_LPS_IL1a: BioMAP Diversity Plus: LPS Assay for Interleukin-1 alpha (IL1a) Biomarker Activity (AID 2283080). The note with it: primary human HUVEC with PBMC; actives raise or lower the signal. In a few lines: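 Measured: IL-1 alpha via ELISA at 24 h in LPS-activated human umbilical vein endothelium–PBMC co-culture. Baseline: DMSO, bidirectional fitting.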

Read-out in test [9]: Monocyte Chemoattractant Protein-1 (MCP1), CCL2 (gene 6347)
The experiment in a line: BSK_LPS_MCP1: BioMAP Diversity Plus: LPS Assay for Monocyte Chemoattractant Protein-1 (MCP1) Biomarker Activity (AID 2283081).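 On AC50: secreted MCP-1 protein quantified by ELISA in culture supernatant.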 As to conditions: primary human HUVEC with PBMC; actives raise or lower the signal. In a few lines:
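LPS-stimulated HUVEC/PBMC co-culture; chemical, 24 h; MCP-1 by ELISA; bidirectional fit vs DMSO; cytotoxicity via SRB (0.1% stain, 10% TCA fix, 560 nm) in parallel wells.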

Test [10] in a line: BSK_LPS_PGE2: BioMAP Diversity Plus: LPS Assay for Prostaglandin E2 (PGE2) Biomarker Activity (AID 2283082).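 On AC50: secreted prostaglandin E2 measured by ELISA in LPS-stimulated co-culture.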 As to conditions: primary human HUVEC with PBMC; actives raise or lower the signal. In a few lines:
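PGE2 release measured by ELISA in an LPS-activated co-culture of human umbilical vein endothelial cells and peripheral blood mononuclear cells, read at 24 h post-dosing. DMSO served as baseline for bidirectional curve fitting.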

Read-out in test [11]: Tissue Factor, F3 (gene 2152)
The experiment in a line: BSK_LPS_TissueFactor: BioMAP Diversity Plus: LPS Assay for Tissue Factor Biomarker Activity (AID 2283084). As to conditions: primary human HUVEC with PBMC; actives raise or lower the signal. In a few lines:
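In this co-culture system of umbilical vein endothelium with PBMC, stimulated with LPS, cell-surface CD142 is detected by ELISA at 24 h. Endpoint values derive from bidirectional fitting, DMSO serving as baseline.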

Read-out in test [12]: Tumor necrosis factor (Homo sapiens) (UniProt P01375)
The experiment in a line: BSK_LPS_TNFa: BioMAP Diversity Plus: LPS Assay for Tumour Necrosis Factor alpha (TNFa) Biomarker Activity (AID 2283085).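 On AC50: TNFa protein level quantified by ELISA in the co-culture.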 As to conditions: primary human HUVEC with PBMC; actives raise or lower the signal. In a few lines:
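TNFa was quantified by ELISA in LPS-activated co-cultures of human endothelial cells and PBMC, 24 h post-dosing. Both increases and decreases versus DMSO were fitted.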

Read-out in test [13]: Vascular cell adhesion molecule 1 (VCAM1), VCAM1 (gene 7412)
The experiment in a line: BSK_LPS_VCAM1: BioMAP Diversity Plus: LPS Assay for Vascular cell adhesion molecule 1 (VCAM1) Biomarker Activity (AID 2283086). As to conditions: primary human HUVEC with PBMC; actives raise or lower the signal. In a few lines:
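VCAM-1 quantified by ELISA in an LPS-activated co-culture of human endothelial cells and peripheral blood mononuclear cells, read 24 h post-treatment. Fitted in both directions versus DMSO; parallel SRB staining flags overt cytotoxicity.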

Read-out in the next test: CD38, CD38 (gene 952)
The experiment in a line: BSK_SAg_CD38: BioMAP Diversity Plus: SAg Assay for CD38 Biomarker Activity (AID 2283087). As to conditions: primary human HUVEC with PBMC; actives raise or lower the signal. The essentials:
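CD38 quantified by ELISA (fluorescence) in a superantigen-activated endothelial cell–PBMC co-culture at 24 h post-dose. Activity fitted in both directions relative to DMSO; parallel SRB and Alamar Blue cytotoxicity read-outs.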

Read-out in test [14]: CD40, CD40 (gene 958)
The experiment in a line: BSK_SAg_CD40: BioMAP Diversity Plus: SAg Assay for CD40 Biomarker Activity (AID 2283088). As to conditions: primary human HUVEC with PBMC; actives raise or lower the signal. The essentials: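 Fluorescence ELISA read-out of CD40 from umbilical vein endothelium plus peripheral blood mononuclear cells, sampled 24 h after dosing. Values come from bidirectional curve fitting with DMSO as baseline.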

Read-out in the next test: CD69, CD69 (gene 969)
The experiment in a line: BSK_SAg_CD69: BioMAP Diversity Plus: SAg Assay for CD69 Biomarker Activity (AID 2283089).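 On AC50: cell surface CD69 protein quantified by ELISA with fluorescence detection.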 The note with it: primary human HUVEC with PBMC; actives raise or lower the signal. In a few lines:
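Values derive from bidirectional fitting relative to DMSO vehicle. Cells: umbilical vein endothelium plus peripheral blood mononuclear cells, treated 24 h before fluorescent ELISA for CD69.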

Read-out in test [15]: Monocyte Chemoattractant Protein-1 (MCP1), CCL2 (gene 6347)
The experiment in a line: BSK_SAg_MCP1: BioMAP Diversity Plus: SAg Assay for Monocyte Chemoattractant Protein-1 (MCP1) Biomarker Activity (AID 2283090). As to conditions: primary human HUVEC with PBMC; actives raise or lower the signal. The essentials: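 Values derive from bidirectional fitting of ELISA-measured MCP1 against DMSO controls. Readings were taken 24 h after dosing human vascular endothelial cells co-cultured with peripheral blood mononuclear cells under superantigen stimulation.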

Read-out in test [16]: E-selectin (Homo sapiens) (UniProt P16581)
The experiment in a line: BSK_SAg_Eselectin: BioMAP Diversity Plus: SAg Assay for Eselectin Biomarker Activity (AID 2283091). The note with it: primary human HUVEC with PBMC; actives raise or lower the signal. The essentials:
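Primary human endothelial cells and peripheral blood mononuclear cells were co-cultured and exposed to chemical for 24 hours. E-selectin levels were then quantified by ELISA, with bidirectional curve fitting normalised to DMSO controls.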

Read-out in test [17]: Macrophage colony-stimulating factor (MCSF), CSF1 (gene 1435)
The experiment in a line: BSK_LPS_MCSF: BioMAP Diversity Plus: LPS Assay for Macrophage colony-stimulating factor (MCSF) Biomarker Activity (AID 2283083). The note with it: primary human HUVEC with PBMC; actives raise or lower the signal. The essentials: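 Compound is added to a human vascular primary co-culture of umbilical vein endothelium and blood mononuclear cells. After 24 h, M-CSF is quantified by ELISA. Signal changes are fitted in both directions against DMSO.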

E-selectin (Homo sapiens), sequence (P16581 whole entry, looked up): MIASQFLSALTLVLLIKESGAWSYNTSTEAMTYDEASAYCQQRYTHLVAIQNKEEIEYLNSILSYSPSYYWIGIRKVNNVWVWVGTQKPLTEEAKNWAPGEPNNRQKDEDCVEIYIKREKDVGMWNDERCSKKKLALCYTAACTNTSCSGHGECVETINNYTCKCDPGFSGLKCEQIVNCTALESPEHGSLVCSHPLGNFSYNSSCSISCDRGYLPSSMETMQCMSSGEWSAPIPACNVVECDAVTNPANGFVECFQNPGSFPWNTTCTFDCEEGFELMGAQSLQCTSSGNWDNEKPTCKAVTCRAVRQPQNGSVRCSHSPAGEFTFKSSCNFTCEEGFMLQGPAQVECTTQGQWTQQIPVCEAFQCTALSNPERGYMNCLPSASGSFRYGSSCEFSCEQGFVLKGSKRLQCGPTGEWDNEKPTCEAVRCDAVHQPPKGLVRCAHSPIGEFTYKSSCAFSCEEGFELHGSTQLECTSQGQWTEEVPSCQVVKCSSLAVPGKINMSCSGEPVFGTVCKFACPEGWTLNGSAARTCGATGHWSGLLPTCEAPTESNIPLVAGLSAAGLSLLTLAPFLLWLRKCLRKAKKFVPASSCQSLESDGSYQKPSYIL
Tumor necrosis factor (Homo sapiens), sequence (P01375 whole entry, looked up): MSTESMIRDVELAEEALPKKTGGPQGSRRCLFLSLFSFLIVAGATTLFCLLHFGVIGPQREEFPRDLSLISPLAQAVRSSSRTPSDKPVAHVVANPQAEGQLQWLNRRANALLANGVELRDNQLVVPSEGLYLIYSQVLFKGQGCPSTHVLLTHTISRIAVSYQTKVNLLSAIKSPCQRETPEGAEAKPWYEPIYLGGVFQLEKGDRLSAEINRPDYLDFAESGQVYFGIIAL

One may read the AC50 as the midpoint of the concentration-response curve, whichever way the signal moves. For the compound `CC[C@H](c1ccc(O)cc1)[C@@H](CC)c1ccc(O)cc1`, the AC50 in [1] was 29.8 µM (active); in [2] it was 32.7 µM (active); in [3], 19.4 µM (active); in test [4] it was 35 µM (active); in the test with CD40, CD40 (gene 958) [5], 17.4 µM (active); in [6], 35.1 µM (active). The AC50 was 31.5 µM (active) in [7]; 31.3 µM (active) in [8]; 33.8 µM (active) in [9]; 38.1 µM (active) in [10]; 32 µM (active) in [11]; 30.6 µM (active) in test [12]. In addition, the AC50 was 29 µM (active) in test [13]; 19.1 µM (active) with CD38, CD38 (gene 952); 20.7 µM (active) in the test with CD40, CD40 (gene 958) [14]; 20.6 µM (active) in the test with CD69, CD69 (gene 969); 23.9 µM (active) in test [15]; 17.9 µM (active) in test [16].
Consider `Oc1cccc(O)c1`, for which the outcome in [2] is “inactive”; in [3], “inactive”; in [4] it was “inactive”; with CD40, CD40 (gene 958) [5], “inactive”; in [6], “inactive”; in test [7], “inactive”. Besides, the result in test [8], in test [9], in [10], in [17], in test [11] and in [12] was inactive. Further, the outcome in test [13] is “inactive”; with CD38, CD38 (gene 952), “inactive”; with CD40, CD40 (gene 958) [14] it was “inactive”; in the test with CD69, CD69 (gene 969) it was “inactive”; in [15] it was “inactive”; in test [16], “inactive”.
With `COc1ccc([N+](=O)[O-])cc1N`, the outcome was “inactive” in test [1]; “inactive” in test [2]; “inactive” in test [3]; “inactive” in test [4]; “inactive” in the test with CD40, CD40 (gene 958) [5]; “inactive” in [6]. Further, the outcome in test [7], in test [8], in [9], in test [10], in [11] and in [12] was inactive. For the same compound, the outcome with CD38, CD38 (gene 952) is “inactive”; in the test with CD40, CD40 (gene 958) [14], “inactive”; with CD69, CD69 (gene 969), “inactive”; in [15] it was “inactive”; in test [16], “inactive”.
